High-throughput results (PubChem)
RBX1-CUL1 inh – human ROC1-CUL1 E3 ligase inhibition; in vitro K48 di-Ub FRET, acceptor:donor ratio, 45 min; actives 0.6% (n = 140,000); inhibition, % at 10 µM; P62877+Q13616; in the data active means inhibition above about 25%
Target sequence (P62877 whole entry, looked up): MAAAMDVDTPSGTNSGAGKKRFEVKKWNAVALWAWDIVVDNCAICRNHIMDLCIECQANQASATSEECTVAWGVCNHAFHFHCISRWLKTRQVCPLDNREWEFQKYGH
Target sequence (Q13616 whole entry, looked up): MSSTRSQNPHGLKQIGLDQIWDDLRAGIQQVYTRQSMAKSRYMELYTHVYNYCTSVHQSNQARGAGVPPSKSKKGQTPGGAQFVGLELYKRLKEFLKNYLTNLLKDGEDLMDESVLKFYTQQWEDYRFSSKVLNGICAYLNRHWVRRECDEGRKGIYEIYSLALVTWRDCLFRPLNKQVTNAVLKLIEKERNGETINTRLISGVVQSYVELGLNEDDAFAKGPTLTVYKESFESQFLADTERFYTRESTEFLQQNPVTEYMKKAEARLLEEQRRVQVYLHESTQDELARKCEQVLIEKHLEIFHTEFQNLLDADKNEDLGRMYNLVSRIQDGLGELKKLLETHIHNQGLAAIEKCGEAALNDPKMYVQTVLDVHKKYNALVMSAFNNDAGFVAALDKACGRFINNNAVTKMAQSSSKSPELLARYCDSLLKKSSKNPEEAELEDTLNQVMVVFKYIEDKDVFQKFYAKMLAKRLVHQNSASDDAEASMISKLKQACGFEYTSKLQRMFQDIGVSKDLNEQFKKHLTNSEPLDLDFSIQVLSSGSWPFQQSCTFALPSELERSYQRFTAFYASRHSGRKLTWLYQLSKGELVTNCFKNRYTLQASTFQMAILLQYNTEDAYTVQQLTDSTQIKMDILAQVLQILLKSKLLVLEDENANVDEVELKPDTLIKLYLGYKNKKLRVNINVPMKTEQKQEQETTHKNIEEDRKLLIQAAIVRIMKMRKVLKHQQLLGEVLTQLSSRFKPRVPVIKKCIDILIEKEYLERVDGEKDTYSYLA
* = called active by the depositor. This excerpt belongs to a sample that is enriched for hits.

SMILES	RBX1-CUL1 inh
COc1ccccc1C1NCCS1 (stereo not given)	33.1*
COCC(=O)Nc1ccccc1-c1cccc(-c2ccn[nH]2)c1	5.2
CC(C)c1ccc(N2C(=O)/C(=C/c3ccc(O)cc3)C(=O)NC2=S)cc1	-0.4
Cc1ccc(C(=O)Nc2ccccc2OC(F)F)c(Cl)c1	9.8
O=C1NC(=S)N(c2ccccc2F)C(=O)/C1=C/c1cccn1-c1cccc(C(=O)O)c1	100.9*
Cc1nc(-c2ccccc2)[nH]c(=O)c1Br	9.8
Cc1cc(/C=C2\SC(=Nc3ccc(Cl)cc3)NC2=O)c(C)n1-c1cc(C(=O)O)cc(C(=O)O)c1	100.1*
O=C1NC(=S)N(c2ccccc2)C(=O)/C1=C/c1cccn1-c1ccc(Br)cc1	5.3
Cc1[nH]c2ccc(OC(F)(F)F)cc2c1CCNC(=O)c1cc2cc(Br)ccc2oc1=O	5.8
COc1ccc(C2C3=C(N=c4s/c(=C/c5c[nH]c6ccccc56)c(=O)n42)c2ccccc2CC3)cc1OC (stereo not given)	-3.0
C[C@H](CCC(=O)O)[C@H]1CCC2C3CC[C@@H]4C[C@H](OC=O)CC[C@]4(C)C3CC[C@@]21C (stereo not given in full)	2.3
O=C(Nc1ccc(-c2nc3cc(NC(=O)c4ccc(Cl)cc4)ccc3o2)cc1)c1ccc(Cl)cc1	-2.4
O=C1C(=Cc2ccc(-c3cc(Cl)ccc3Cl)o2)C(=O)N(c2ccccc2)C(=S)N1c1ccccc1	-11.1
C#CCOc1ccc(/C=C/c2[nH]c(=O)[nH]c(=O)c2[N+](=O)[O-])cc1OC	3.2
COc1ccc(OCC(=O)Nc2ccc(S(=O)(=O)N3CCc4ccccc43)cc2)cc1	-9.4
NNS(=O)(=O)c1ccc2ccccc2c1	-0.5
CCCCCCCCCOc1ccc(C#CC(=O)O)cc1	98.8*
CN(C)CC/C=C1/c2cc(Br)ccc2CSc2ccccc21	-6.9
COc1ccc(Cl)cc1NC(=O)c1c(NCc2ccc(C)o2)sc2c1CCC(C)C2 (stereo not given)	-2.5
CCOc1ccc(S(=O)(=O)Nc2ccc(S(=O)(=O)Nc3cccc4ccccc34)cc2)cc1	3.4
CN=C1CC=CC=C(C(=O)/C=C/c2ccc(C)cc2C)C1=O	103.0*
CCn1ccnc1CN1CCC(C2CCN(CCc3ccccc3)C2)CC1 (stereo not given)	2.8
Cc1ccc(S(=O)(=O)Oc2ncnc3ccccc23)cc1	-3.8
O=C1NC(=S)N(c2ccc(Cl)cc2)C(=O)/C1=C\c1ccc(-c2cccc(C(=O)O)c2)o1	99.9*
O=c1cc(C2CCNCC2)nc(Cc2cccc(Cl)c2)[nH]1	-0.8
SMILES	RBX1-CUL1 inh
CCOC(=O)c1ccc2c(c1)C(=O)CC(CSc1nnc(-c3cccc(F)c3)n1C)=N2	1.3
N=C1CC(=O)NC(SCC(=O)O)=N1	8.6
O=C1c2ccccc2N=CC1c1nnnn1-c1ccc(Cl)cc1 (stereo not given)	0.7
CSc1nc(C(N)=O)c(N)s1	-13.5
CCOCC(=O)Nc1ccccc1OC	0.9
COC(=O)c1ccc2ncccc2c1	-16.5
CCn1ccnc1CN(C)C(=O)c1cc(Cn2ccc3ccccc32)[nH]n1	-4.1
CSc1ncnc2c1sc1nc(-c3cccs3)cc(C(F)(F)F)c12	-2.5
N#C/C(=N/Nc1ccc(Cl)cc1Cl)C(=O)c1ccc(Cl)cc1	-7.7
COc1cccc2c1Oc1nc(-c3ccccc3)nc(SCC(=O)Nc3ccccc3)c1C2	-6.3
CC(C)=CCN1CCCC1C(=O)Nc1cccc(-n2cccn2)c1 (stereo not given)	-1.8
N#CC1=CC2CCCC2=NC1=S (stereo not given)	105.7*
CCOc1ccccc1N1C(=O)c2ccc(C(=O)Nc3ccc(Br)cc3C(=O)O)cc2C1=O	-3.4
Cc1nc(N(C)c2ccccc2)c2c(c1C)C(=O)NC2=O	2.1
OCc1ccc(CN2CC[C@@H](N3CCCCCC3)[C@H](O)C2)o1	6.2
O=C1NN(c2cccc(Cl)c2)C(=O)/C1=C/c1cccc(I)c1	9.2
Cc1cc(=O)[nH]c(SCC(=O)Nc2nc(-c3ccccc3)c(-c3ccccc3)s2)n1	8.0
Cc1ccc(N2C(=O)/C(=C/c3cccn3-c3ccc(N(C)C)cc3)C(=O)NC2=S)cc1C	34.7*
CC(C)(C)C1(C)OC(=O)C(=Cc2ccc3c(c2)OCO3)C(=O)O1 (stereo not given)	3.5
COc1ccccc1CCNC(=O)Cc1ccc(N2CCC(NC3CCc4ccccc43)CC2)cc1 (stereo not given)	0.4
S=c1[nH]nc(COc2ccc(Cl)cc2-c2ccnn2-c2ccccc2)o1	7.0
COc1cccc(C(=S)NCS(=O)(=O)c2ccc(C)cc2)c1	-4.7
Cc1cccc(-n2c(C)c(C)n3c4c(=O)n(C)c(=O)n(C)c4nc23)c1	25.6*
CC(C)N1C(=O)/C(=C/c2ccc3c(c2)OCO3)C(=O)N(Cc2ccco2)C1=O	101.8*
O=C(O)c1ccc(C2Nc3cccc4cccc(c34)N2)cc1	92.7*
SMILES	RBX1-CUL1 inh
CCN(CC)CC(=O)Nc1cc(C23CC4CC(CC(C4)C2)C3)ccc1Br	0.3
Cc1ccc(/C=C/C(=O)C2C=CC=CC(=O)C2=O)c(C)c1 (stereo not given)	0.0
O=C(O)C(Cc1ccccc1)N1C(=O)/C(=C/c2ccc(Cl)cc2)SC1=S (stereo not given)	79.2*
Cc1ccc2c(c1)nnn2S(=O)(=O)c1ccc([N+](=O)[O-])cc1	-5.3
CSc1nnc(CS(=O)(=O)c2ccccc2)c(-c2ccccc2)n1	12.5
COc1ccccc1CC(=O)Nc1cnn(CC(=O)N(C)CC2(c3ccccc3)CC2(C)C)c1 (stereo not given)	3.3
CN(c1ccccc1)c1nc(-n2nnc3ccccc32)nc(-n2nnc3ccccc32)n1	-5.5
CN(C)CCOC(c1ccc(F)cc1)c1ccc(F)cc1	5.7
CCOC(=O)c1cccc(NC(=O)Cc2cccs2)c1	4.2
CC(C)c1ccc(N2C(=O)/C(=C/c3ccc(Sc4ccccc4)o3)C(=O)NC2=S)cc1	97.3*
COC(=O)[C@H]1O[C@H](c2ccccc2)O[C@H]1c1ccccc1	1.5
COc1ccc(Br)cc1C(=O)N1CCN(C)CC1	-1.7
COc1cc(CNCCCn2ccnc2)ccc1OCC(O)CN1CCSCC1 (stereo not given)	7.6
Cc1c(C(=O)O)c2c(n1Cc1ccccc1)C(=O)c1ccc(Br)cc1-2	4.6
Cc1nsc2nc3c(F)c(F)c(N[C@@H](C)c4ccccc4)c(F)c3cc12	8.7
COc1ccccc1/C=C/C(=O)C1C=C(Br)C=CC(=O)C1=O (stereo not given)	8.1
O=C1CC(CSCc2ccc(Cl)cc2)=NC(=O)N1	4.9
CC1=NN(c2cc(S(=O)(=O)O)cc(C(=O)O)c2O)C(=O)C1	69.2*
Cc1ccc(/C=C2/C(=O)N(C)C(=S)N2C)cc1	-7.2
O=C(Cc1ccccc1)Nc1cc(Cl)ccc1O	-5.4
N=C(N)SCC1=NC(=O)NC(=O)C1	26.3*
CCOCC(=O)Nc1ccccc1C(=O)O	102.9*
O=C1NC(=S)NC(=O)C1=Cc1c(OCc2ccc(Br)cc2)ccc2ccccc12	58.4*
